Mac1 fbg inh: CD11b/CD18-fibrinogen binding inhibition; AID 1497; P05107+P11215; 93,000 compounds, 0.54% hits; K562 CD11b/CD18 adhesion to fibrinogen, ATPlite luminescence; Mn2+ added to activate the integrin; inhibition, % at 10 µM;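 active means primary inhibition of 50% or more at 10 µM, then 40% or more on retest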
Target sequence (P05107 whole entry, looked up, other chains not shown): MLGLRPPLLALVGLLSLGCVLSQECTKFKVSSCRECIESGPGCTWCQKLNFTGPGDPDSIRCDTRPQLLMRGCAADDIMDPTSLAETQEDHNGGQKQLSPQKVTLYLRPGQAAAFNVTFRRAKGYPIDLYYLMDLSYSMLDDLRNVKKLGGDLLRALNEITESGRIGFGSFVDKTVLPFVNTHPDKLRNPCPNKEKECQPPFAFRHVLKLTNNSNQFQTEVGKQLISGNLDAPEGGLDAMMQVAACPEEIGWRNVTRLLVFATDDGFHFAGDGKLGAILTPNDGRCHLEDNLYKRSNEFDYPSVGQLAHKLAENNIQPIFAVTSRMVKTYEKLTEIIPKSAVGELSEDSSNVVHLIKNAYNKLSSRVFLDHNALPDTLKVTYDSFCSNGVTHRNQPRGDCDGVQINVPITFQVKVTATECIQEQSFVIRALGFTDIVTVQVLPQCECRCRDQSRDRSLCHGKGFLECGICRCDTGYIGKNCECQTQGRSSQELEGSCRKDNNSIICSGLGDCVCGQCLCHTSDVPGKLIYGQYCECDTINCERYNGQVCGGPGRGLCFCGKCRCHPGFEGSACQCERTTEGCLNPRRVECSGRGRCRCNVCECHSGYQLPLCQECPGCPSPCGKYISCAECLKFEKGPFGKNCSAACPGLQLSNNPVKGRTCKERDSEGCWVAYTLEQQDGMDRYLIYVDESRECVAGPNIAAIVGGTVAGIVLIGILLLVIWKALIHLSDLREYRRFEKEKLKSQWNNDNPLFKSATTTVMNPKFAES
hDAT+cocaine: modulates human dopamine transporter uptake under cocaine; B-score at 10 µM; LLC-PK1 hDAT cells, [14C]-dopamine uptake with cocaine IC80; actives deviate in either direction; 110,000 compounds, 1.3% hits; AID 449768;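 active means Z score or B-score, a plate-position-corrected score, falls beyond the plate's 99.7% confidence bounds, in either direction; inactive means both scores lie inside the 99.7% bounds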;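 further: scored against the spread of the other compound wells on the same plate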
FAK blocker: inhibitors of human focal adhesion kinase. inhibition, %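 (tested at 7 µM)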. 97,000 compounds, 0.84% hits. biochemical FAK kinase activity assay; in the data active means inhibition above about 19%;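 further: 0% = DMSO and 100% = reference compound high control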
D1 allo mod: allosterically modulates the human D1 dopamine receptor | B-score at 10 µM | HEK293 D1, CRE-luciferase, dopamine EC30 potentiation; actives deviate in either direction | 58,000 compounds, 5.9% hits | AID 641;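 active means luminescence count or its row- and column-corrected plate score outside the 99.7% band of the plate's sample wells, on either side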
CD11b adhes enh: CD11b/CD18-fibrinogen binding enhancement; P05107+P11215; K562 CD11b/CD18 adhesion to fibrinogen, ATPlite luminescence; activation, % at 10 µM; 93,000 compounds, 0.07% hits; AID 1499;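 active means 10 µM primary screen giving 50% or more activity, confirmed by 40% or more on retest at that dose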
PTK2B oligo ant: Pyk2 (human) oligomerization antagonism | Q14289 | AID 1347419 | z-score (the deposit names both 25 µM and 10 µM) | 99,000 compounds, 0.83% hits | Q293 cells, Pyk2 FERM NanoBiT luminescence; stronger effect = lower value;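 active means Z-score of -3 or lower, scaled per plate to the spread of control and sample wells; inactive means z-score above -3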;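 further: negative z-score means lost luminescence so less FERM oligomerization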
D1 mod confirm: D1 receptor (human) allosteric modulation, confirmed | shares compounds with D1 allo mod | HEK293 D1 CRE-luciferase, dopamine EC30 potentiation; stronger effect = higher value | luminescence at 10 µM | 2,200 compounds, 88% hits | AID 642;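 active means luminescence in either of two replicates above the same-plate mean plus 3 SD of the low-dose dopamine control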
D1 no dopamine: D1 (human) signaling in absence of dopamine. HEK293 D1 CRE-luciferase, luminescence, no dopamine; stronger effect = higher value. AID 646. shares compounds with D1 allo mod. luminescence at 10 µM. 1,900 compounds, 0.8% hits; in the data active means luminescence above about 3900
Isoprot counter: alters isoproterenol CRE-luciferase response in HEK293 cells; shares compounds with D1 allo mod; HEK293 D1 CRE-luciferase, isoproterenol EC30 counter-screen; calls only at 10 µM; 2,200 compounds, 63% hits; AID 647;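 active means luminescence in either replicate above plate mean of wells with a partly effective reference agonist dose plus 3 SD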;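 further: isoproterenol raises cAMP through native beta-adrenoceptor Gs so signal bypasses D1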
* hit, by the source's call; i = inactive; · = no result shown; + = active, no number. Only a selection was taken, and hits are over-represented in it overall.

SMILES	Mac1 fbg inh	hDAT+cocaine	FAK blocker	D1 allo mod	CD11b adhes enh	PTK2B oligo ant	D1 mod confirm	D1 no dopamine	Isoprot counter
COc1ccc(C(=O)NC(=S)NCCO)cc1Br	4	-0.98	2	·	1	-0.15	·	·	·
N#CC1=C(N)Oc2n[nH]c(-c3cccs3)c2C1c1ccsc1 (configuration not stated)	8	-0.38	2	4.4*	-7	0.3	6176*	1692	i
O=C(CNc1ccccc1)N/N=C/c1ccc2c(c1)OCCO2	7	·	·	·	1	·	·	·	·
O=C(CSc1nnnn1Cc1ccccc1)c1ccccc1	-2	-1.4	6	4*	-2	0.14	5880*	1460	i
CCCCOc1nc(N)nc(-c2ccccc2)n1	-18	-0.67	2	15*	-2	-2.1	19712*	1784	+
CC(C)n1nc(C(=O)OCn2nnc3ccccc3c2=O)c2ccccc2c1=O	-6	·	·	·	1	·	·	·	·
O=Cc1ccccc1OS(=O)(=O)c1ccccc1	8	·	·	·	-1	·	·	·	·
C=CCNc1nc(-c2ccccc2)nc(-n2ccnc2)n1	3	-0.4	3	8.7*	-2	-2.9	22092*	1636	+
Nc1c(-c2ccccc2)nc(Cl)nc1-c1ccccc1	-12	0.11	-1	·	-2	0.3	·	·	·
CCOC(=O)N1CCC(N2Cc3cccc(C(=O)NCc4ccc(OC)cc4)c3C2=O)CC1	·	·	·	2.9	·	·	·	·	·
CCOC(=O)c1[nH]c(COC(=O)C2CC(=O)N(Cc3ccccc3)C2)c(C(=O)OCC)c1C (configuration not stated)	-12	·	5	2.9*	1	0.1	4948	1448	i
Cn1c2c(c(=O)n(C)c1=O)C1c3cc(Cl)ccc3OCC1CO2 (configuration not stated)	11	0.28	2	·	-3	0.16	·	·	·
COc1ccc(OC)c(NC(=O)CSc2nc3ccccc3c(=O)n2CCNC(C)=O)c1	·	-0.81	-2	9.7*	·	1.2	9716*	1560	i
C=CCn1c(NCCO)nc2sc3c(c2c1=O)CCC3	-8	-0.019	·	11*	-5	·	6332	1628	i
C=CCn1c(SCc2nc3c(c(=O)[nH]c(=O)n3CCCC)n2CCC)nnc1-c1ccccc1	-4	1.4	-1	3.8*	-3	-0.85	9252*	1692	i
COC(=O)c1c(NC(=O)Cc2cccs2)sc(C)c1C	14	-0.93	·	15*	-3	-0.91	11876*	1564	+
Nn1c(SCc2ccccc2)nnc1-c1ccco1	-44	0.013	0	-0.47	-2	·	·	·	·
O=C([C@@H]1CC=C[C@@H]2CCN(C3CC3)C(=O)[C@@H]21)N1CCN(c2ccccc2)CC1	·	1.2	·	·	·	·	·	·	·
CCOc1cc2[nH]c(=O)n(CCCN3CCCC3=O)c(=O)c2cc1OCC	-2	0.075	-5	2.7*	-3	1.4	6760*	·	i
CCOc1ccc(N(CC(=O)Nc2ccc3c(c2)OCCO3)S(=O)(=O)c2c(C)noc2C)cc1	-3	-0.44	2	-0.47	9	·	·	·	·
CCCSC1=C(C#N)C(c2ccc(OC)cc2)C2=C(CC(C)(C)CC2=O)N1 (configuration not stated)	-8	-1.2	·	·	-5	-2.4	·	·	·
N#Cc1c2n(c3c(=O)n(Cc4ccccc4Cl)cnc13)CCCCC2	8	0.13	1	8.6*	-1	-2.3	11076*	1496	+
c1ccc(Cc2nn3c(C4COc5ccccc5O4)nnc3s2)cc1 (configuration not stated)	-28	-0.049	1	6*	4	-0.97	14652*	1492	+
CSc1ccc(-c2nc(CSCC(=O)N3CCOCC3)c(C)o2)cc1	19	-0.41	0	26*	-3	-0.21	5664	1536	i
O=C(NCc1ccco1)c1nnc(Cc2ccc(F)cc2)o1	·	-0.7	·	·	·	·	·	·	·
SMILES	Mac1 fbg inh	hDAT+cocaine	FAK blocker	D1 allo mod	CD11b adhes enh	PTK2B oligo ant	D1 mod confirm	D1 no dopamine	Isoprot counter
O=c1[nH]c(=O)n(Cc2ccco2)c2c1C(C(F)(F)F)(C(F)(F)F)N=C(c1ccc(F)cc1)N2	16	0.0037	-3	·	-3	-1.3	·	·	·
Cc1ccc(CNC(=O)c2ccc(CN3CCOCC3)cc2)cc1	3	-0.61	-1	0.52	2	0.13	·	·	·
COc1ccc(Cl)cc1N1Cc2ccccc2C1	-9	-0.76	2	·	48	-1.1	·	·	·
CC(C)Nc1nc(-c2ccccc2)nc(-n2ccnc2)n1	-1	-0.18	0	11*	-5	-0.84	23348*	1840	+
COC(=O)c1ccc(C(=O)OC)c(NC(=O)COC(=O)C23CC4CC(CC(O)(C4)C2)C3)c1	-13	-1.1	2	3.1*	-1	-2.8	5580*	1192	i
CC1(C)Cc2c(C#N)c(NCC3CCCO3)nc(-c3ccco3)c2CO1 (configuration not stated)	-1	-0.22	-1	·	0	-0.15	·	·	·
CCNC(=O)C1CC(=O)OC12CCCCC2 (configuration not stated)	·	·	-8	·	·	0.64	·	·	·
CCCCC(O)(CCN1CCOCC1)c1ccc(Cl)cc1 (configuration not stated)	6	-1.8	0	·	-5	0.36	·	·	·
CCC1CCc2c(sc3ncnc(N4CCOCC4)c23)C1 (configuration not stated)	8	0.28	2	17*	-3	-0.75	15132*	1584	+
Cn1c(Cn2c(=O)sc3ccccc32)nnc1SCC(=O)Nc1ccc2c(c1)OCO2	·	-0.76	·	0.72	·	·	·	·	·
O=C1CC(c2ccc3c(c2)OCO3)c2cc3c(cc2N1)OCCO3 (configuration not stated)	-2	-2.8*	-2	11*	3	0.07	11940*	1824	+
COc1ccc(-c2cc3nc(C4CCN(C(=O)OC(C)(C)C)CC4)c(C(=O)O)cn3n2)cc1	8	2.2	-3	9.2*	3	1.1	14492*	1632	+
CCC(=O)N1CCc2cc(S(=O)(=O)N3CCN(c4ccccn4)CC3)ccc21	-10	-1.6	5	2.7*	-4	-0.39	13196*	1512	+
O=C(CCCCCN1C(=O)c2ccccc2C1=O)Oc1ccc2c3c(c(=O)oc2c1)CCC3	15	·	·	·	-5	·	·	·	·
CC1CCCN(c2nc3c(c(=O)[nH]c(=O)n3C)n2Cc2ccccc2Cl)C1 (configuration not stated)	20	0.33	8	4.5*	-8	·	12012*	·	+
COc1ccc(CCN2C(=O)CS/C2=N\NC(=O)c2ccc(C(C)(C)C)cc2)cc1OC	4	·	·	·	-3	·	·	·	·
CN1/C(=C\C(=O)c2ccco2)C(C)(C)c2ccccc21	-3	-0.00047	-3	-0.7	-1	-0.29	·	·	·
